The source made the active and inactive calls. Unless noted, no rule for the calls is given here.
Assays:
[1] = anti-His antibody binders, primary screen, artefact control for SMM control protein annotation, biochemical, small-molecule microarray, 635 nm fluorescence (AID 1128); conditions: anti-His Alexa647 antibody binding, higher = more signal;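 also: score merges feature fluorescence with signal-to-noise for each printed compound spot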
[2] = test system: Human papillomavirus type 1a E7 protein (residues 1-88); assay: HPV1a E7 small-molecule binders, primary screen, biochemical, small-molecule microarray, residues 1-88, 635 nm (AID 1129); conditions: small-molecule microarray binding, fluorescence 635 nm; higher = more signal
[3] = target: Focal adhesion kinase 1 (Homo sapiens) (UniProt Q05397); assay: small-molecule microarray binders of FAK, primary screen, biochemical, 635/667 nm fluorescence, BSA, DTT (AID 1130); conditions: PTK2 binding, 635 nm fluorescence, higher = more signal;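 also: composite of spot emission at 667 nm and signal to noise over triplicate slides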
Focal adhesion kinase 1 (Homo sapiens), sequence (Q05397 whole entry, looked up): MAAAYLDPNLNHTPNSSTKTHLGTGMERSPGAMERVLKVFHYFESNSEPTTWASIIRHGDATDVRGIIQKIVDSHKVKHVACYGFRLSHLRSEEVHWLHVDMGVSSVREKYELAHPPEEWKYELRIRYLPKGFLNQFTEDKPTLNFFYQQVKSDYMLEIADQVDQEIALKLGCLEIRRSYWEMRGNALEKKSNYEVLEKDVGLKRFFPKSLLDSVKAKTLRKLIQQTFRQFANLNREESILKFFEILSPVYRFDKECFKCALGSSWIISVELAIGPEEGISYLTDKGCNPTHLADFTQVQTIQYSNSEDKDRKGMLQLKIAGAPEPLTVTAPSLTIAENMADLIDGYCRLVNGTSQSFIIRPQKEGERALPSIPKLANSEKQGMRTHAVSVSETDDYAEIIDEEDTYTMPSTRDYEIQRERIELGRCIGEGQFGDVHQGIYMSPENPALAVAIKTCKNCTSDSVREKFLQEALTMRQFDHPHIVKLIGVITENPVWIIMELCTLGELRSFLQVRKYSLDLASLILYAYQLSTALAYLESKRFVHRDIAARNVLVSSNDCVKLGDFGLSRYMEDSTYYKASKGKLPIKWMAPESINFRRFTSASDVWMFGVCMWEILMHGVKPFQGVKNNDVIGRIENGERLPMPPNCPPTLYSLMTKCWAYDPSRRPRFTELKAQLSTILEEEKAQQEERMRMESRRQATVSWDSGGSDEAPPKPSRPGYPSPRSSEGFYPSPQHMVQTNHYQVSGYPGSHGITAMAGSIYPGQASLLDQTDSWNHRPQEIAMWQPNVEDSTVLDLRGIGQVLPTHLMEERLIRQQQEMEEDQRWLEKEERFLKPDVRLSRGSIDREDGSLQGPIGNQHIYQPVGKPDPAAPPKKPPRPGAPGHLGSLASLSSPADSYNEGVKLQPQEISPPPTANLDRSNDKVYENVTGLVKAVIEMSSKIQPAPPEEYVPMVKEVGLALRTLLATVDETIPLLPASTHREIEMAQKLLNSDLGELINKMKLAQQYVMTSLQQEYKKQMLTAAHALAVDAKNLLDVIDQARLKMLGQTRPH

[4] = test system: Fibrinogen (Alexa647-labelled); assay: fibrinogen binders on compound microarrays, profiling panel, artefact control for SMM control-protein annotation, biochemical, small-molecule microarray, 635/667 nm fluorescence (AID 1131); conditions: fibrinogen-A647 binding fluorescence, higher = more signal;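 also: z-score merges 667 nm fluorescence with per-spot signal-to-noise over triplicate slides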
[5] = target: Follistatin (Homo sapiens) (UniProt P19883); assay: follistatin binders on small-molecule microarrays, primary screen, biochemical, small-molecule microarray, 635/667 nm fluorescence (AID 1132); conditions: FST binding, 635 nm fluorescence, higher = more signal
Follistatin (Homo sapiens), sequence (P19883 whole entry, looked up): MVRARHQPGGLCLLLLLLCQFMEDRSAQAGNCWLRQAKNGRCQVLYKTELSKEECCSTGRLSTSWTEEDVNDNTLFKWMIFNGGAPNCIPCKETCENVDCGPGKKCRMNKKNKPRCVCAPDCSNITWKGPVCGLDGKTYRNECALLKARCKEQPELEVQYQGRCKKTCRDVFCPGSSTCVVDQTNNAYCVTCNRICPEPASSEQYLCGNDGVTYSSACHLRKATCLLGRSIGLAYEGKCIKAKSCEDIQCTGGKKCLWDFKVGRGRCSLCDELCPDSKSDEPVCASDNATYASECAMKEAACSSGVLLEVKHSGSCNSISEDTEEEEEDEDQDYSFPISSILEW

[6] = target: Fibroblast growth factor 2 (Homo sapiens) (UniProt P09038); assay: FGF2 binders on small-molecule microarrays, primary screen, biochemical, small-molecule microarray, 635/667 nm fluorescence (AID 1133); conditions: small-molecule microarray binding, FGF2, fluorescence 635/667; higher = more signal
Fibroblast growth factor 2 (Homo sapiens), sequence (P09038 whole entry, looked up): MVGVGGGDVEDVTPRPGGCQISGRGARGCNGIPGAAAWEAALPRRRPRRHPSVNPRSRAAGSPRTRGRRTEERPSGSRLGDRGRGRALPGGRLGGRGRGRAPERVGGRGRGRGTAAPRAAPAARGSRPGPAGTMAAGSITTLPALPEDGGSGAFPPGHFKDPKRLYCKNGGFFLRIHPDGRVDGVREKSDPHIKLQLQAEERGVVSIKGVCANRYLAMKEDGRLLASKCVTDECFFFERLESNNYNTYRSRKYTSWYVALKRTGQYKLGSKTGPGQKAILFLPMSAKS

[7] = mitochondrial membrane potential change in A549 cells, profiling panel, cell-based, JC-1 fluorescence, basal, 24 h, 100 nL (AID 1138); conditions: higher = more signal;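 also: A549 lung adenocarcinoma cells under basal conditions with no added stimulus; test concentration not given here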
Lefty1 = Lefty1 binders on small-molecule microarrays, primary screen, biochemical, small-molecule microarray, 635/667 nm fluorescence (AID 1139); conditions: small-molecule microarray binding, fluorescence 635/667; higher = more signal
[8] = test system: wheat germ agglutinin (Triticum aestivum), Alexa647-labelled; assay: wheat germ agglutinin binders on compound microarrays, profiling panel, artefact control for SMM control-protein annotation, biochemical, small-molecule microarray, 635/667 nm fluorescence (AID 1140); conditions: WGA-A647 binding, 635 nm fluorescence, higher = more signal;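 also: score merges 667 nm feature emission with signal to noise over triplicate slides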
[9] = target: Luciferin 4-monooxygenase (Photinus pyralis) (UniProt P08659); assay: firefly luciferase enzyme inhibitors, primary screen, biochemical, luminescence, purified enzyme, 2006 set (AID 1141); conditions: SteadyGlo luminescence, 30 min, higher = more signal, called active from +8 up or from −8 down;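 also: cell-free assay with purified firefly luciferase at 100 ng per well in PBS; test concentration not given here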
Luciferin 4-monooxygenase (Photinus pyralis), sequence (P08659 whole entry, looked up): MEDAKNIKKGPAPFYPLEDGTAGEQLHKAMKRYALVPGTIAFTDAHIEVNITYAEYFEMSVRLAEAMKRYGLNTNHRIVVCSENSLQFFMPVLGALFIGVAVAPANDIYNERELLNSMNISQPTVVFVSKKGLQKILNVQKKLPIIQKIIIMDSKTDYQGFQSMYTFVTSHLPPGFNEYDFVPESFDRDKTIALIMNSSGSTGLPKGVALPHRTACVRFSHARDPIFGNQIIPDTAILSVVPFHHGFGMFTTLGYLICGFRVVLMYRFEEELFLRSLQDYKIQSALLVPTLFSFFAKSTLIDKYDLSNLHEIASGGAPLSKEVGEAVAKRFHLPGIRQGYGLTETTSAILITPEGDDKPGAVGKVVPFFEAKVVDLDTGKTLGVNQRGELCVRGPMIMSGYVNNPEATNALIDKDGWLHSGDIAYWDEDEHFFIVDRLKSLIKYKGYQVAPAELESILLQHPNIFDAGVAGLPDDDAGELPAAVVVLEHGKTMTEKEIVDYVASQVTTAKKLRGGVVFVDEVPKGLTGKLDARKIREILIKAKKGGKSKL

[10] = test system: Wnt5a (protein binding on small-molecule microarray); assay: Wnt5a binders on small-molecule microarray, primary screen, biophysical, 635/667 nm fluorescence (AID 1142); conditions: 635 nm fluorescence, higher = more signal;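 also: fluorescence read at 667 nm with signal to noise per printed feature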
[11] = cell viability in Huh7 cells, primary screen, cytotoxicity control for HCV replication inhibitor project, CellTiter-Glo luminescence, basal, 48 h (AID 1143); conditions: Huh7 HCV replicon, higher = more signal, called active from +8 up or from −8 down;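 also: Huh7 hepatoma cells carrying a hepatitis C replication reporter with no stimulus; test concentration not given here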
[12] = P. aeruginosa biofilm formation inhibitors, primary screen, PAO1 strain, BacTiter-Glo luminescence, LB-PBS (AID 1144); conditions: 12 h, higher = more signal
[13] = CREB reporter modulators without forskolin, primary screen, cell-based, PC12, CRE-LacZ reporter, unstimulated (AID 1145); conditions: no forskolin, luminescence, 4.5 h, higher = more signal, called active from +8 up or from −8 down
[14] = CREB reporter modulators under forskolin, primary screen, cell-based, PC12, CRE-LacZ reporter, forskolin-stimulated (AID 1146); conditions: luminescence, 4.5 h, higher = more signal, called active from +8 up or from −8 down;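 also: PC12 cells with 6xCRE LacZ reporter stimulated by forskolin 10 µM; beta-galactosidase reporter signal reflecting CREB driven transcription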
[15] = target: Streptavidin (Streptomyces avidinii) (UniProt P22629); assay: streptavidin binders on small-molecule microarray, primary screen, artefact control for SMM compound annotation, biophysical, 635/667 nm fluorescence (AID 1147); conditions: streptavidin binding, higher = more signal;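 also: signal reflects streptavidin binding to arrayed compounds as a control protein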
Streptavidin (Streptomyces avidinii), sequence (P22629 whole entry, looked up): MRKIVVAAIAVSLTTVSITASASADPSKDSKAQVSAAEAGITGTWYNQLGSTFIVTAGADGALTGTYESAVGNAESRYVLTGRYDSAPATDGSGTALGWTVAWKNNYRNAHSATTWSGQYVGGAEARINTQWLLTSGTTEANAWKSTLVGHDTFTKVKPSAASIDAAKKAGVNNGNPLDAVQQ

[16] = small-molecule binders of probe aInhba, primary screen, biochemical, small-molecule microarray, 635/667 nm fluorescence (AID 1148); conditions: higher = more signal;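 also: score merges 667nm spot fluorescence with signal-to-noise for antibody binding to printed compounds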
Torsin-1A (Homo sapiens) [17] = target: Torsin-1A (Homo sapiens) (UniProt O14656); assay: torsin A binders from cell lysate, primary screen, small-molecule microarray, wild-type, 635/667 nm (AID 1149); conditions: COS7 hTOR1A-WT lysate, 635 nm fluorescence, higher = more signal
Torsin-1A (Homo sapiens), sequence (O14656 whole entry, looked up): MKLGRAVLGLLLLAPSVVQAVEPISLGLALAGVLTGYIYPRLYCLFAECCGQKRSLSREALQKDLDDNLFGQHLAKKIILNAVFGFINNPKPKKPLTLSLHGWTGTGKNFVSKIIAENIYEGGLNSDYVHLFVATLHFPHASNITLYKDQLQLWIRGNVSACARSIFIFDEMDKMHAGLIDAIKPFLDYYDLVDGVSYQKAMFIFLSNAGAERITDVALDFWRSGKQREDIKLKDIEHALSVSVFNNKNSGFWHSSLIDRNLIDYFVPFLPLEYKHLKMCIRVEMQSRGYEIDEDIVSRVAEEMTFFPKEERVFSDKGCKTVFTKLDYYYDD

Torsin-1A (Homo sapiens) [18] = target: Torsin-1A (Homo sapiens) (UniProt O14656); assay: small-molecule binders of mutant TOR1A in lysate, primary screen, cell lysate, small-molecule microarray, COS7 lysate, 635/667 nm fluorescence (AID 1150); conditions: COS7 hTOR1A mutant lysate, 635 nm fluorescence, higher = more signal;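 also: score pools 667 nm emission and signal to noise measuring lysate protein binding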
[19] = test system: Sonic hedgehog protein (Shh); assay: small-molecule binders of Shh protein, primary screen, biochemical, small-molecule microarray, 635/667 nm fluorescence (AID 1151); conditions: small-molecule microarray binding, 635 nm fluorescence; higher = more signal;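 also: Shh protein binding to compounds spotted on small-molecule microarray slides; score combines spot fluorescence intensity with signal-to-noise across triplicate slides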

Structure (SMILES)	composite z-score [1]	composite z-score [2]	composite z-score [3]	composite z-score [4]	composite z-score [5]	composite z-score [6]	z-score [7]	composite z-score (Lefty1)	composite z-score [8]	z-score [9]	composite z-score [10]	z-score [11]	z-score [12]	z-score [13]	z-score [14]	composite z-score [15]	composite z-score [16]	composite z-score (Torsin-1A (Homo sapiens) [17])	composite z-score (Torsin-1A (Homo sapiens) [18])	composite z-score [19]
N#Cc1ccc(NN2C(C(O)c3ccc(F)cc3)C=CC3C(=O)N(c4ccccc4)C(=O)C32)cc1 (stereo not given)	1.57	0.57	0.171	0.797	0.0089	0.866	0.324	-0.577	0.94	0.646 (inactive)	0.0035	0.632 (inactive)	-0.377 (inactive)	0.629 (inactive)	0.521 (inactive)	0.945	-0.0791	0.0271	-0.0504	-0.304
COC(=O)C(CC#Cc1ccc2c(c1)[C@]1(C(=O)N2)[C@H](C(=O)N2CCN(c3ncccn3)CC2)[C@H]2C(=O)O[C@H](c3ccccc3)[C@H](c3ccccc3)N2[C@@H]1c1ccc(OCCO)cc1)C(=O)OC	2.65	1.25	0.179	0.982	1.38	1.63	-1.35	1.31	1.03	-1.22 (inactive)	0.545	-1.02 (inactive)	-0.99 (inactive)	-0.671 (inactive)	-0.772 (inactive)	0.736	0.109	0.393	0.798	2.23
CCOC(=O)C1=CC[C@@H](c2cccc(Cl)c2)N(S(=O)(=O)c2ccc(C)cc2)C1	1.66	1.14	0.399	-0.112	0.191	-0.0072	2.48	-0.345	0.844	-2.75 (inactive)	-0.159	-5.08 (inactive)	-0.06 (inactive)	-0.574 (inactive)	0.132 (inactive)	0.449	0.0173	0.176	0.193	-0.327
C=CCN1Cc2ccccc2[C@H]2OC(c3ccc(OCCCO)cc3)=N[C@@]2(CC=C)C1=O	2.47	1.23	1.12	0.59	1.54	1.87	1.33	0.834	0.619	-0.107 (inactive)	1.07	-3.16 (inactive)	-0.746 (inactive)	0.0594 (inactive)	-1.58 (inactive)	0.998	0.268	1.08	0.475	1.91
C=CCOC(=O)[C@H]1[C@@H]2C(=O)O[C@@H](c3ccccc3)[C@@H](c3ccccc3)N2[C@@H](c2ccc(OCCOC(=O)[C@@H]3C[C@@H]4C(=O)N[C@@H](CCCCN(C)C)C(=O)N4[C@@H]3c3ccc(O)cc3)cc2)[C@]12C(=O)Nc1ccccc12	1.57	1.14	0.0515	0.503	1.38	1.48	-1.49	1.54	0.382	-3.27 (inactive)	0.261	-0.0273 (inactive)	0.283 (inactive)	0.411 (inactive)	0.739 (inactive)	-0.245	-0.0468	0.756	0.73	1.96
CC(C)[Si](C#CCCCC#N)(O[C@H](c1ccccc1)c1cn([C@H](CO)Cc2ccccc2)nn1)C(C)C	-0.135	1.12	0.26	0.975	1.14	0.812	0.162	0.385	0.231	-0.175 (inactive)	-0.187	-0.248 (inactive)	-0.747 (inactive)	-0.463 (inactive)	1.01 (inactive)	1.18	-0.108	0.531	0.477	0.774
COc1ccc(CCNC(=O)[C@@H]2c3ccccc3C(=O)N(Cc3cc(C(F)(F)F)cc(C(F)(F)F)c3)[C@H]2c2ccc(CO)cc2)cc1	2.15	0.102	-0.152	0.629	0.255	-0.258	1.95	-0.297	0.985	-1.16 (inactive)	0.822	-1.41 (inactive)	0.703 (inactive)	0.441 (inactive)	0.632 (inactive)	0.915	-0.016	-0.498	-0.181	0.355
O=C(N1CCCCC1)[C@@]1(CCS(=O)(=O)c2ccccc2)COC(c2ccc(OCCCO)cc2)=N1	2.55	1.22	0.298	0.839	1.4	1.52	0.32	0.126	0.848	-0.0825 (inactive)	1.17	-2.3 (inactive)	0.514 (inactive)	0.62 (inactive)	-0.334 (inactive)	1.31	0.421	1.19	0.496	0.447
Cc1ccc(S[C@]2(C(=O)NCC(F)(F)F)CC(=O)N(Cc3ccccc3)[C@@H]2c2ccc(CO)cc2I)cc1	0.905	0.676	-0.315	0.0957	-0.0488	-0.177	0.16	-0.779	0.626	0.424 (inactive)	0.0543	-1.22 (inactive)	0.479 (inactive)	-0.581 (inactive)	1.83 (inactive)	-0.119	0.0228	-0.565	-0.49	0.237
COCCOC(=O)N1C(=O)[C@@]2(c3cc(C#CC4=CCCCC4)ccc31)[C@H](C(=O)N1CCCCCCC1)[C@H]1C(=O)O[C@H](c3ccccc3)[C@H](c3ccccc3)N1[C@@H]2c1ccc(O)cc1	-0.014	1.13	0.701	-0.0414	1.12	0.446	0.5	0.486	0.436	-5.8 (inactive)	0.278	-4.39 (inactive)	-1.7 (inactive)	-0.815 (inactive)	0.234 (inactive)	0.0947	0.329	0.681	0.595	1.3
